The values below come from PubChem BioAssay (NCI).

This is part of a sample that, as a whole, favours compounds with a hit. Of some 83,000 tested, about 20% had one in any assay.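 Testing used 96-well plates and a 48-hour single-concentration exposure. Example: -40 means 40% of the starting cells died.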 A number with no mark means an inactive call. Activity calls are given as the source filed them. How the source made its calls: active means growth percent below 10; inactive means the rest.

Among the test systems are SK-MEL-2 melanoma; EKVX NSCLC; SN12C renal; UO-31 renal; TK-10 renal; ACHN renal; CAKI-1 renal; A498 renal; CCRF-CEM leukemia; MOLT-4 leukemia; SR leukemia; RPMI-8226 leukemia; OVCAR-8 ovarian; OVCAR-5 ovarian; SK-OV-3 ovarian; IGROV1 ovarian; OVCAR-3 ovarian; HS 578T breast; NCI/ADR-RES ovarian.
What all share (assay): NCI-60 one-dose screen, 48 h (100 = growth as untreated, 0 = no growth, -100 = all killed)
Conditions in all cases: 10 µM unless noted

For `CC[C@]12C=CCN3CC[C@@]4(c5ccc(OC)cc5N(C)[C@H]4[C@@](O)(C(=O)OC)[C@@H]1OC(=O)CCC(=O)N[C@H](Cc1c[nH]c4ccccc14)C(=O)OC)[C@@H]32`, the growth was -48.8% [100 µM] (active) in the assay on SK-MEL-2 melanoma; -58.7% [100 µM] (active) in the assay with EKVX NSCLC; -68.7% [100 µM] (active) in the assay with SN12C renal; -55.5% [100 µM] (active) with UO-31 renal; -38.7% [100 µM] (active) with TK-10 renal; -64.7% [100 µM] (active) in the assay on ACHN renal. Moreover, the growth in the assay with CAKI-1 renal is -71% [100 µM] (active); in the assay on A498 renal, -49.9% [100 µM] (active); with CCRF-CEM leukemia it was 7.07% [100 µM] (active); with MOLT-4 leukemia it was -12.4% [100 µM] (active); in the assay with SR leukemia, 26% [100 µM]; with RPMI-8226 leukemia it was 0.693% [100 µM] (active). For the same compound, the growth in the assay with OVCAR-8 ovarian was 0.282% [100 µM] (active); in the assay with OVCAR-5 ovarian, -58.1% [100 µM] (active); in the assay with SK-OV-3 ovarian, -18.1% [100 µM] (active); with IGROV1 ovarian it was -38.7% [100 µM] (active); with OVCAR-3 ovarian it was -48.8% [100 µM] (active); with HS 578T breast it was -43.8% [100 µM] (active). The growth in the assay on NCI/ADR-RES ovarian is -30.7% [100 µM] (active).

As for `C=C(C)[C@@H]1CC[C@]2(c3ncc(C)o3)CC[C@]3(C)[C@H](CC[C@@H]4[C@@](C)(CCC#N)[C@H](C(=C)C)CC[C@]43C)[C@@H]12`, the growth in the assay with SK-MEL-2 melanoma was -89.5% [100 µM] (active); in the assay with EKVX NSCLC, -79.1% [100 µM] (active); in the assay with SN12C renal it was -91.5% [100 µM] (active); in the assay on UO-31 renal, -94.4% [100 µM] (active); with TK-10 renal, -90.6% [100 µM] (active); in the assay with ACHN renal it was -97.8% [100 µM] (active). In addition, the growth with CAKI-1 renal is -96.4% [100 µM] (active); in the assay on A498 renal it was -93.4% [100 µM] (active); in the assay on CCRF-CEM leukemia, -11.1% [100 µM] (active); with MOLT-4 leukemia, -35.4% [100 µM] (active); with SR leukemia, 14.9% [100 µM]; with RPMI-8226 leukemia, -41% [100 µM] (active). The growth is -78.1% [100 µM] (active) in the assay on OVCAR-8 ovarian; -97.2% [100 µM] (active) in the assay on OVCAR-5 ovarian; -88.4% [100 µM] (active) in the assay with SK-OV-3 ovarian; -87.6% [100 µM] (active) in the assay with IGROV1 ovarian; -80.4% [100 µM] (active) in the assay with OVCAR-3 ovarian; -28% [100 µM] (active) in the assay on HS 578T breast. Besides, the growth with NCI/ADR-RES ovarian was -82.9% [100 µM] (active).

Consider `COc1ccc2c(c1)c(-c1noc(-c3cn(C)c4ncc(F)cc34)n1)cn2C`, for which the growth with SK-MEL-2 melanoma is 94%; with EKVX NSCLC it was 65%; with SN12C renal, 52.7%; with UO-31 renal it was 85.1%; with TK-10 renal, 86.2%; in the assay with ACHN renal, 84.4%. Moreover, the growth is 76.6% in the assay on CAKI-1 renal; 65.7% in the assay on A498 renal; 99% in the assay with CCRF-CEM leukemia; 87.6% in the assay with MOLT-4 leukemia; 83.8% with SR leukemia; 92.1% with RPMI-8226 leukemia. For the same compound, the growth in the assay with OVCAR-8 ovarian was 63.7%; with OVCAR-5 ovarian, 87.6%; in the assay with SK-OV-3 ovarian, 79.1%; with IGROV1 ovarian it was 69.6%; in the assay on OVCAR-3 ovarian it was 42%; with HS 578T breast, 91%. The growth in the assay on NCI/ADR-RES ovarian was 68.3%.

As to `Cc1cnc(N)nc1OCCNC(=O)c1cccc(-c2ccc(S(=O)(=O)Nc3ccc4c(c3)N(C(=O)C3CC3)CCC4)cc2)c1`, the growth is 74.4% with SK-MEL-2 melanoma; 98.9% in the assay with EKVX NSCLC; 79.7% with SN12C renal; 77.1% in the assay on UO-31 renal; 93.1% in the assay on TK-10 renal; 84.9% in the assay with ACHN renal. Further, the growth with CAKI-1 renal was 77.4%; in the assay with A498 renal, 40.2%; in the assay with CCRF-CEM leukemia, 64.1%; in the assay on MOLT-4 leukemia it was 37.7%; in the assay with SR leukemia, 104%; in the assay on RPMI-8226 leukemia, 42.7%. Also, the growth is 67.4% in the assay with OVCAR-8 ovarian; 105% in the assay on OVCAR-5 ovarian; 98.8% in the assay on SK-OV-3 ovarian; 74% in the assay on IGROV1 ovarian; 79.5% in the assay with OVCAR-3 ovarian; 75.3% with HS 578T breast. Moreover, the growth in the assay on NCI/ADR-RES ovarian was 102%.

Turning to `Cc1ccc(Cn2c(O)c(N=NC(=O)c3ccc(S(N)(=O)=O)cc3)c3ccccc32)cc1`, the growth was 109% in the assay on SK-MEL-2 melanoma; 103% in the assay on EKVX NSCLC; 96.9% in the assay with SN12C renal; 73% with UO-31 renal; 106% in the assay with TK-10 renal; 93.3% with ACHN renal. Moreover, the growth in the assay with CAKI-1 renal is 92.9%; in the assay with A498 renal, 86.8%; in the assay on CCRF-CEM leukemia, 106%; in the assay on MOLT-4 leukemia, 93.8%; in the assay on SR leukemia, 104%; in the assay with RPMI-8226 leukemia, 91.7%. Further, the growth in the assay on OVCAR-8 ovarian is 92.7%; with OVCAR-5 ovarian, 109%; in the assay on SK-OV-3 ovarian, 109%; in the assay on IGROV1 ovarian, 107%; in the assay with OVCAR-3 ovarian it was 107%; with HS 578T breast it was 101%. Moreover, in the assay with NCI/ADR-RES ovarian, the growth was 108%.

On to `CC1(C)CC[C@]23CC[C@]4(C)[C@H](CC[C@@H]5[C@@]6(C)C/C(=C/c7ccncc7)C(=O)C(C)(C)[C@@H]6CC[C@]54C)[C@H]2[C@H]1OC3=O`, for which the growth was 29.5% [100 µM] with SK-MEL-2 melanoma; 85.5% [100 µM] in the assay with EKVX NSCLC; 65.6% [100 µM] in the assay with SN12C renal; 91.8% [100 µM] in the assay with UO-31 renal; 51.5% [100 µM] with TK-10 renal; 43.9% [100 µM] with ACHN renal. The growth is 50.8% [100 µM] in the assay on CAKI-1 renal; 58.6% [100 µM] in the assay on A498 renal; 79.3% [100 µM] in the assay with CCRF-CEM leukemia; 69.1% [100 µM] in the assay on MOLT-4 leukemia; 93.5% [100 µM] in the assay with SR leukemia; 41.1% [100 µM] with RPMI-8226 leukemia. Further, the growth in the assay with OVCAR-8 ovarian was 51.9% [100 µM]; with OVCAR-5 ovarian, 111% [100 µM]; with SK-OV-3 ovarian it was 47.7% [100 µM]; in the assay with IGROV1 ovarian, 70.1% [100 µM]; in the assay with OVCAR-3 ovarian it was 85.2% [100 µM]; in the assay with HS 578T breast it was -3.34% [100 µM] (active). In addition, in the assay with NCI/ADR-RES ovarian, the growth was 64.4% [100 µM].
